Most compounds without a hit are left out; they make up all but 6.8% or so of the library.
PMK inhibit = S. pneumoniae PMK inhibitors, primary screen, biochemical, mevalonate pathway, pilot trial included | inhibition, % at 10 µM | 65,000 tested, 0.49% active | purified PMK, PK/LDH-coupled NADH absorbance 340 nm | phosphomevalonate kinase (Streptococcus pneumoniae D39);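 active means top-ranked compounds by inhibition in the single 10 µM screen, taking a fixed number of the strongest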;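 further: 0% = full reaction with DMSO carrier and 100% = background rate without enzyme reaction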
Autofluor 339 = intrinsic fluorescence of library compounds, ex339/em460 – biochemical, MLSMR library, data from DPM-DC assay, artefact control, profiling panel; compound autofluorescence, ex339/em460 nm, NADH buffer; active compounds read high; 1 = no-compound wells, NADH background; fluorescence fold increase at 10 µM; 65,000 tested, 5.5% active;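 active means at 10 µM, mean starting fluorescence two-fold or more over control wells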;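 further: signal is the first read of a kinetic run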
Spn DPM-DC inh = S. pneumoniae DPM-DC inhibitors, primary screen, biochemical, PK/LDH-coupled NADH fluorescence; diphosphomevalonate decarboxylase (Streptococcus pneumoniae D39); purified DPM-DC; calls only at 10 µM; 65,000 tested, 0.49% active; AID 556, 2006;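 active means the 320 compounds with the highest percent inhibition in the single-dose primary screen, excluding strongly autofluorescent ones, cut at about 32% in these data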;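 further: kinetic rate of NADH fluorescence loss reporting ADP formed by the decarboxylase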
Abs 340nm = compound light absorbance at 340 nm, profiling panel, artefact control, biochemical, MLSMR library, data from PS, PMK, MK assays | compound absorbance at 340 nm, fold over control | fold change at 10 µM | 65,000 tested, under 10 active | AID 708, 2007;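 active means at 10 µM dose, initial 340 nm absorbance at least 2 fold that of control wells; inactive means change under 2 fold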;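 further: initial absorbance extrapolated from kinetic A340 decline of NADH oxidation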
NADH enzymes = inhibitors of PK/LDH coupling enzymes, profiling panel, artefact control, biochemical, MLSMR library. coupled PK/LDH NADH assays, four targets. IC50, µM (doses to about 10 µM), for the others: at the top dose inhibition. 65,000 tested, 0.02% active;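 active means single-dose screening hits from any of four coupled enzyme assays that gave an IC50 when retested across doses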;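 further: the DPM-DC format reads NADH fluorescence rather than 340 nm absorbance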
MK inhibit = S. pneumoniae MK inhibitors, primary screen, biochemical, PK/LDH-coupled NADH absorbance; mevalonate kinase [Streptococcus pneumoniae D39]; purified MK, PK/LDH-coupled NADH absorbance 340 nm; inhibition, % at 10 µM; 65,000 tested, 0.48% active; AID 555, 2006;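 active means ranked among the strongest by inhibition in the single 10 µM screen, a fixed top-ranked set picked for dose follow-up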
Numbers without * were called inactive; i = inactive; . = not tested or not shown.

SMILES	PMK inhibit	Autofluor 339	Spn DPM-DC inh	Abs 340nm	NADH enzymes	MK inhibit
Cc1ccc(C(=O)NCCCN2CCOCC2)cc1N1CCCC1=O	11	1.1	i	1	4%	0
N#Cc1nc(Cc2ccccc2)oc1N1CCC(Cc2ccccc2)CC1	0	1.1	i	1	0%	1
c1ccc2nc(-c3nc4ccccc4[nH]3)ccc2c1	0	2.3*	.	1	3%	2
CCN(CC)c1nc(N)c2c(N)n(-c3ccccc3C)c(=S)c(C#N)c2c1C#N	16	1.8	i	1	8%	4
Clc1ccc2c(c1)C1OCCC1C(c1ccco1)N2 (stereo not given)	10	3.7*	.	1.1	9%	7
O=C(Nc1cccc(-c2nnc(-c3ccccc3)o2)c1)c1ccc(Br)o1	1	1.1	i	1	2%	6
Cc1cc2c3nonc3ccc2n1-c1ccccc1	6	2.2*	.	1	6%	6
O=C(c1cc2nc(-c3ccccc3)cc(-c3ccccc3)n2n1)N1CCN(C(=O)c2ccco2)CC1	8	3.7*	.	1.1	9%	9
CC1=CC2=NC(=O)CC(C)(C(=O)N(CC(=O)NC(C)(C)C)C3CCCC3)N2C=C1 (stereo not given)	7	3.8*	.	1.1	4%	0
CSc1nc(NCc2ccco2)c2c3c(sc2n1)CN(C)CC3	0	1.8	i	1.1	7%	10
Cc1cc(Nc2cccc(F)c2)nc(-c2ccccc2O)n1	5	1.3	i	1.1	4%	6
CC(C)OCCCn1c(-c2ccco2)nc2nc3ccccc3nc21	7	3.8*	.	1.1	8%	8
COc1ccccc1Oc1coc2cc(O)ccc2c1=O	17	4.8*	.	1.1	9%	0
Cc1nn(Cc2ccccc2)c(C)c1NC(=O)CSc1nnc(-c2cc(Cl)ccc2O)n1C	0	1.1	i	1.1	3%	8
CCCCS(=O)(=O)Nc1ccc2ncn(C)c(=O)c2c1	9	3.5*	.	1	8%	7
O=C(Nn1c(C2CC2)nc2ccccc2c1=O)c1ccco1	55*	1	i	0.99	6%	0
Cc1cc(OCC(=O)N2CCOCC2)cc2oc(=O)c3ccccc3c12	0	2.9*	.	1	0%	0
CCCN(CCC)CCNC(=O)c1cc2c(=O)n(C)c3ccccc3c2n1C	10	1.6	.	1	4%	5
Cc1cccn2c(=O)c3cc(C#N)c(=O)n(Cc4cccnc4)c3nc12	3	3.8*	.	1	5%	6
CCOC(=O)c1c(-c2ccc(C)s2)csc1NC(=O)c1ccco1	4	3.5*	i	1.1	4%	0
Cn1c(=O)c2c(nc(SCc3ccccn3)n2C)n(C)c1=O	4	1.1	i	1	7%	16
CN(C)/C=C1/Sc2ccccc2C1=O	0	1.1	i	1.1	2%	5
O=C(Nc1ccc(F)cc1)C1CCC(N2C(=O)c3ccccc3C2=O)CC1 (stereo not given)	1	1.1	i	1.1	1%	2
Cc1ccc(CS(=O)(=O)CCC(=O)NCCCOC(C)C)cc1	20	1.2	i	1	7%	0
COc1ccc(Cn2c3nc4ccccc4nc3c3c(=O)n(Cc4ccco4)cnc32)cc1	0	1.8	i	1.1	5%	8
CCOc1cc(S(=O)(=O)NCCc2ccccc2C)c(OCC)cc1-n1cnnn1	0	3.9*	.	1.1	0%	0
CCC(CC)NC(=O)c1n[nH]c(=O)c2ccccc12	0	1	i	1	0%	0
CCn1c(SCC(=O)NC2CCCCC2)nnc1-c1cccs1	10	1.1	i	0.98	7%	11
Cc1cc(=O)oc2cc(OCC(=O)N3CCCC(C)C3)ccc12 (stereo not given)	13	2.7*	i	1	7%	2

Source: PubChem BioAssay (SRMLSC)
